# p53ts 39C kill – p53ts cell cytotoxicity, nonpermissive temperature; H1299-p53A138V viability at 39C, ATP luminescence, 24 h; Potency, µM (titrated, usually from 46.1 µM), hits mostly cytotoxic; actives 1.5% (n = 130,000); AID 902; further: nearly all actives have a fitted effect of over 55% in size
# p53ts 32C kill – p53ts cell cytotoxicity, permissive temperature. Potency, µM (titrated, usually from 46.1 µM), usual class: cytotoxic. H1299-p53A138V at 32C, ATP luminescence viability, 24 h. actives 0.93% (n = 130,000); further: nearly all actives have a fitted effect of over 55% in size
#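 Viability by ATPlite luminescence after 24 h compound treatment (up to 46 uM) at the permissive 32C. Cells are H1299 carrying p53 A138V. Scale runs from DMSO basal to 100 uM tamoxifen as full kill; AC50 from Hill fits.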
# Imprint erasure – inducers of genomic imprint erasure in mouse ES cells | AID 1948 | Potency, µM (series often up to 60.7 µM), usual class: activators | mouse ES Peg3-LacZ reporter, beta-gal luminescence, 40 h | actives 0.02% (n = 110,000)
#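 Each well holds 300 Peg3LacZ-Neo (maternal) female ES cells incubated 40 h at 37C, 5% CO2. LacZ is measured by BetaGlo luminescence, with AC50 and maximum efficacy derived from dose-response curves.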
# Numbers stand for hits; - = inactive; ? = inconclusive; . = no result shown; [ ] = dose if it differs, or a comment. Hits are enriched below; roughly 1.8% of the tested compounds scored in any of these assays. The call rests on the fitted dose curve; in most records, active means well fitted curve in the direction sought with a large enough effect; inconclusive means small, poorly fitted or top-dose-only effect, or another doubt; inactive means no such curve, though single readings can be large; an effect the other way counts as inactive or inconclusive.
SMILES,p53ts 39C kill,p53ts 32C kill,Imprint erasure
COc1cccc(-c2nc(NCc3ccc(OC)cc3OC)c3ccccc3n2)c1,-,-,-
Cc1cccc(CSCCNC(=O)CN(c2ccccc2)S(=O)(=O)N(C)C)c1,-,-,-[10.9 µM]
Cc1ccc(O)c(NC(=O)c2noc3c2CCCC3)c1,?,?,-[10.9 µM]
Cc1ccc(NC(=O)CSc2nc(=O)n(Cc3ccccn3)c3c2CCC3)cc1F,-,-,-[10.9 µM]
CN(c1ccccc1)S(=O)(=O)c1ccc(C(=O)Nc2nnc(-c3ccc(F)cc3)o2)cc1,?,-,-
CCOc1ccccc1Nc1nc2ccccc2c2nncn12,-,-,-[10.9 µM]
CC(C)OCc1cc(CN2CCN(c3cccc(C(F)(F)F)c3)CC2)c(O)c2ncccc12,15.8µM,-,-[10.9 µM]
NC(=O)c1ccc(-c2ncc(-c3ccccc3)o2)cc1,20µM,?,-
c1ccc2c(c1)CCN(c1nc3cc4c(cc3s1)OCO4)C2,?,12.6µM,-
[N-]=[N+]=Nc1ccc(C(=O)CSC[C@@H](NC(=O)CC[C@@H](N)C(=O)O)C(=O)NCC(=O)O)cc1,-,-,.
CC(C)NC(=O)C1CCCN(S(=O)(=O)c2ccc3c(ccn3C)c2)C1 (stereo not drawn),-,-,-[10.9 µM]
Cc1cccc(NC(=O)c2ccc(CNS(=O)(=O)c3ccc4c(c3)C(C)(C)C(=O)N4C)cc2)c1,-,-,-[10.9 µM]
Cc1cc(C)cc(OCCSc2nc(-c3ccc(C(C)(C)C)cc3)nc3cc(=O)[nH]n23)c1,?,?,-[10.9 µM]
COc1cc(/C=N/NC(=O)c2cc(-c3ccccc3)n[nH]2)ccc1O,-,-,.
C=C(C)Cn1c(SCC)nc2ccccc2c1=O,-,-,-
O=c1c(-c2ccc(F)cc2)nc2cnc(N3CCOCC3)nc2n1C1CC1,-,-,?
CCc1ccc(NC(=O)c2ccc3c(=O)n4nc(Nc5ccccc5C)sc4nc3c2)cc1,?,13µM,-[10.9 µM]
C=CCc1c(C)nc2nc(SCC(=O)Nc3cccc(Cl)c3)nn2c1C,?,-,-[10.9 µM]
CCC(=O)N1CCc2cc(S(=O)(=O)NC(C(=O)NCCc3ccc(Cl)cc3)C(C)C)ccc21 (stereo not drawn),-,-,-[10.9 µM]
COc1ccc(NC(=O)Cn2c(=O)n(CC(=O)NCCc3ccccc3)c(=O)c3ccccc32)cc1,-,-,-[10.9 µM]
O=C(NCCc1ccccc1)C(=O)NCC(c1cccnc1)N1CCN(c2ccc(F)cc2)CC1 (stereo not drawn),20µM,?,-[10.9 µM]
Cc1ccc(NC(=O)N2CCc3ccccc32)cc1,5.01µM,4.47µM,.
Cc1ccc(/C=C(\C#N)c2nc(-c3ccc(-c4ccccc4)cc3)cs2)cc1,-,-,-[10.9 µM]
CCC1=C2CC[C@H]3C(=O)N(CC(=O)OC)C(=O)[C@H]3[C@H]2[C@@]2(C)C(=O)N(Cc3ccccc3)C(=O)N2C1=O,-,-,-
CCOC(=O)c1sc(NC(=O)c2ccc(CC)s2)nc1C,-,-,-
SMILES,p53ts 39C kill,p53ts 32C kill,Imprint erasure
COc1cc2ccccc2cc1C(=O)Nc1ccc(N2CCN(C)CC2)cc1,13µM,?,-
CC(=O)c1cccc(NS(=O)(=O)c2cc(-c3onc(C)c3C)ccc2C)c1,-,-,?
O=C(N/N=C\c1ccccc1O)c1ccccc1O,2µM,1.26µM,-
CCOc1ccccc1N1CCN(Cc2cccc(OC)c2O)CC1,-,-,-
C=CC(C1=CC(=O)C(OC)=CC1=O)c1ccccc1 (stereo not drawn),-,12.6µM,-
COc1ccc(CCNc2oc(COc3ccc(Cl)cc3)nc2C#N)cc1OC,?,22.4µM,-[10.9 µM]
CCCNC(=O)c1ccc2c(c1)nc1n2CCCCC1,6.3µM,13µM,-[10.9 µM]
Cc1ccccc1-c1nc2sc3c(c2c(=O)o1)CCC3,-,-,.
COc1ccc(/C=C/C(=O)Nc2ccc3nc(N4CCC(C)CC4)cc(C)c3c2)cc1OC,-,-,-[10.9 µM]
COCCOC(=O)c1[nH]c2c(c1C)C(=O)C(C(=O)OC)C(C)C2 (stereo not drawn),10µM,16µM,-
C#CCn1c(=NC(=O)c2ccc3c(c2)OCCO3)sc2cc(OC)c(OC)cc21,-,-,-[10.9 µM]
c1ccc2c(NC3CCNCC3)nc(-c3ccoc3)nc2c1,-,-,-
CCN(CC)CCCNC(=O)c1nn(-c2ccc(OC)c(Cl)c2)c(=O)c2c1c1ccccc1n2C,-,-,-[10.9 µM]
CCOC(=O)c1ccc(CN(Cc2ccc(F)cc2)S(=O)(=O)c2ccc(F)c(C(=O)Nc3ccccc3C(F)(F)F)c2)cc1,-,-,-[10.9 µM]
CC(=O)SC1CC2=CC(=O)CC[C@@]2(C)C2CC[C@@]3(C)[C@@H](CC[C@@]34CCC(=O)O4)C12 (stereo partly drawn),-,-,-
CCOC(=O)c1ccccc1NC(=O)Cn1c(=O)n(Cc2nc(C)no2)c(=O)c2ccccc21,-,-,-[10.9 µM]
Cc1ccccc1CS(=O)(=O)c1ncc(Cl)c(C(=O)Nc2nnc(C(C)C)s2)n1,7.94µM,15.8µM,-[10.9 µM]
O=c1c(-c2cc(F)cc(F)c2)nc2cnc(N3CCNCC3)nc2n1Cc1ccc(F)cc1,?,?,-
Cc1ccc2nc(/C(C#N)=C/c3ccc(-c4ccc(F)cc4F)o3)[nH]c2c1,5µM,6.3µM,-[10.9 µM]
CCCCOC(=O)Nc1nc2ccc(OC)cc2s1,-,-,-
COC(=O)C1CCN(C(c2ccccc2Cl)c2sc3nc(-c4ccco4)nn3c2O)CC1 (stereo not drawn),-,-,-[10.9 µM]
CN(Cc1ccccc1)S(=O)(=O)c1ccc(C(=O)Nc2nnc(C3CC3)o2)cc1,12.6µM,-,-
c1ccc2c(c1)CCN(Cc1nnnn1Cc1ccc3c(c1)OCO3)C2,-,-,-
Cc1ccc(NC(=O)/C=C/c2ccc(C)o2)c(C)c1,-,-,-[10.9 µM]
COc1ccc(-c2onc(C)c2C)cc1S(=O)(=O)NCC1CCN(Cc2cc(C)ccc2C)CC1,?,-,-[10.9 µM]
SMILES,p53ts 39C kill,p53ts 32C kill,Imprint erasure
Cc1nc2cc(NCc3nc4ccccc4n3Cc3ccccc3)ccc2n1C,2µM,4µM,.
COc1cc(-c2oc3cc(O)ccc3c(=O)c2O)ccc1O,-,-,-
COc1cccc(CNC(=O)Cn2c(=O)ccc3cc(S(=O)(=O)N4CCC(C)CC4)ccc32)c1,-,-,-[10.9 µM]
CN(c1ccccc1)S(=O)(=O)c1ccc(NC(=O)c2nc(S(C)(=O)=O)ncc2Cl)cc1,3.16µM,?,-[10.9 µM]
CCOc1ccc(-c2nc3cc(NC(=O)COc4cccc(C)c4)ccc3o2)cc1,-,-,-[10.9 µM]
Cc1cccn2c(=O)cc(COc3cccc(NC(=O)c4ccccc4F)c3)nc12,7.9µM,-,-[10.9 µM]
O=C(NCc1ccc(F)cc1)C1CCN(c2ncnc3c2nc2n3CCCCC2)CC1,.,-,.
N#C/C(=C\c1ccc(Sc2ccc(Cl)cc2)o1)c1nc2ccccc2[nH]1,-,.,.
N#Cc1cn(-c2ccccc2)nc1-c1ccccc1,-,-,-
CCCN(CCC)CC(O)Cn1cc(/C=C/C(=O)c2ccc(C)cc2)c2ccccc21 (stereo not drawn),12.6µM,?,-[10.9 µM]
Cc1cc(Br)cc(C)c1NC(=O)c1cnc2ccccn2c1=O,-,-,-[10.9 µM]
CCCCCNC(=O)c1ccc2c(c1)nc(C)n2-c1cccc(C)c1,20µM,-,-[10.9 µM]
Cc1ccc2oc(-c3ccc(C)c(NC(=O)c4ccc(-c5ccccc5[N+](=O)[O-])o4)c3)nc2c1,-,-,-[10.9 µM]
Cc1ccc(Cl)cc1Nc1nn2c(=O)c3ccc(C(=O)NCc4ccc(F)cc4)cc3nc2s1,13µM,-,-[10.9 µM]
CCCc1nnc(NC(=O)c2nc(S(=O)(=O)Cc3ccc(C)cc3)ncc2Cl)s1,?,?,-[10.9 µM]
COc1ccc2oc(-c3ccc(C)c(NC(=O)c4ccc(-c5ccccc5[N+](=O)[O-])o4)c3)nc2c1,10µM,-,-[10.9 µM]
COc1ccc(C(=O)Nc2ccc(C)cn2)c(OC)c1,0.631µM,0.501µM,-

# From PubChem BioAssay
